# A number with no mark means an inactive call.
# Test system: Toxoplasma gondii RH 2F1 tachyzoites (intracellular in HFF)
# Assay: parasite survival relative to DMSO control; higher = less antiparasitic activity, active = 20 or less
# Conditions: 1 µM; 72 h
# How it was run: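 Parasite survival was taken as the CPRG signal relative to DMSO-treated infected wells, given as a percentage. To obtain it, HFF cells (5 × 10^3 cells/well, 96-well plates) were infected for 3 h in D2 medium with 5 × 10^3 β-galactosidase-expressing Toxoplasma gondii RH-2F1 tachyzoites, then exposed to compound at 1 μM for 72 h at 37°C in 5% CO2. Absorbance at 570 nm was measured 30 min after CPRG was added to lysed cells, and 2 or more biological replicates were run.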
row,Structure (SMILES),parasite survival
1,CCCCCCCc1[nH]c2ccccc2c(=O)c1O,49%
2,CCC[C@H](NC(=O)[C@@H]1[C@H]2CCC[C@H]2CN1C(=O)[C@@H](NC(=O)[C@@H](NC(=O)c1cnccn1)C1CCCCC1)C(C)(C)C)C(=O)C(=O)NC1CC1,46.8%
3,Cc1[nH]c2ccccc2c1CC(=O)N[C@@H](Cc1ccccc1)C(=O)N(C)c1ccccc1,83.1%
4,COc1ccc(CNC(=O)C(NS(=O)(=O)c2ccc3nc(C)sc3c2)C(C)C)cc1 (stereo not given),56.4%
5,C[C@@H]1O[C@@H]1P(=O)(O)O,46.3%
6,O=C(NC(=O)N1CCCc2ccccc21)c1ccc(Cl)cc1Cl,55.9%
7,O=C(CC1Sc2ncnn2C1=O)Nc1ccc(Br)cc1 (stereo not given),28.1%
8,CCN(CC)CCCC(C)Nc1ccnc2cc(Cl)ccc12 (stereo not given),70.6%
9,CC(C)(C)c1ccc(OCCn2nc(C(=O)O)c3ccccc3c2=O)cc1,45.3%
10,C[C@H](NC(CC(=O)c1ccccc1C(F)(F)F)C(=O)O)c1ccccc1 (stereo not given in full),63%
11,O=[N+]([O-])/C(Br)=C/c1ccc(Br)o1,26.6%
12,O=C(/C(=C/c1ccc(Cl)cc1Cl)n1ccnc1)c1ccc(Cl)cc1,10.2% (active)
13,OB1OCc2c1ccc(Cl)c2F,77.1%
14,FC(F)(F)Oc1ccc(Nc2ccc3cccc(Cl)c3n2)cc1,41.4%
15,CCC(CC)[C@H](NC(C)=O)[C@@H]1[C@H](O)[C@@H](C(=O)O)C[C@H]1NC(=N)N,69.6%
16,N#Cc1c(F)c(Cl)c(NCc2ccccc2)c(C#N)c1F,31.9%
17,Cc1ccc(NC(=O)c2ccc(CN3CCN(C)CC3)cc2)cc1Nc1nccc(-c2cccnc2)n1,61%
18,CC(Oc1ccc(Cl)cc1Cl)C(=O)NCc1ccc2c(c1)OCO2 (stereo not given),31.2%
19,CCCCCOc1ccc(/C=C2\Oc3c(ccc(O)c3O)C2=O)c(O)c1,48.2%
20,CSC[C@H]1CN(Cc2c[nH]c3c(N)ncnc23)C[C@@H]1O,45.9%

row,Structure (SMILES),parasite survival
1,C[C@@]1(O)[C@H](O)[C@@H](CO)O[C@H]1n1ccc2c(N)ncnc21,58.6%
2,CC(C)=CCC/C(C)=C/CNCCNC1C2CC3CC(C2)CC1C3 (stereo not given),8.85% (active)
3,CCNC(=O)Nc1cn2c(-c3ncc(CC)cn3)cc(-c3cccnc3)cc2n1,34.6%
4,CC1CCc2c(N3CCC(O)CC3)c(F)cc3c(=O)c(C(=O)O)cn1c23 (stereo not given),51%
5,CC(C)(C)c1cc(C(=O)/C(C#N)=N/Nc2cccc(Cl)c2)no1,37.6%
6,CC(C)/N=c1\cc2n(-c3ccc(Cl)cc3)c3ccccc3nc-2cc1Nc1ccc(Cl)cc1,4.63% (active)
7,COc1ccc(C(C)(C)C)cc1NC(=O)C(=O)c1ccc(OCCN2CCOCC2)c2ccccc12,45.8%
8,CC(C)CCN1C(=O)C(C2=NS(=O)(=O)c3cc(NS(C)(=O)=O)ccc3N2)=C(O)[C@@H]2[C@H]3CC[C@H](C3)[C@@H]21,72.3%
9,COc1ccc(OCc2ccc(COc3c(Cl)cccc3Cl)cc2)c(Cl)c1,72%
10,Cc1onc(-c2ccccc2Cl)c1C(=O)N[C@@H]1C(=O)N2[C@@H]1SC(C)(C)[C@@H]2C(=O)O,50.5%
11,COc1cc(NCc2ccc3nc(N)nc(N)c3c2C)cc(OC)c1OC,3.86% (active)
12,CN(C)[C@@H]1C(=O)C(C(N)=O)=C(O)[C@@]2(O)C(=O)C3=C(O)c4c(O)c(NC(=O)CN5CCCC5)cc(F)c4C[C@H]3C[C@@H]12,34.5%
13,Oc1cccc(C(Nc2nccs2)c2ccc3cccnc3c2O)c1 (stereo not given),2.96% (active)
14,CN1C(=O)C(c2ccccc2)C(=O)N(c2ccccc2)c2cc(C(F)(F)F)ccc21 (stereo not given),79.5%
15,Cc1cccc(CC(=O)N[C@H]2CCOC2=O)c1,38.3%
16,NS(=O)(=O)c1ccc(NC(=O)NC(c2ccccc2)c2ccccc2)cc1,32%
17,CN(Cc1ccc(C(C)(C)C)cc1)Cc1cccc2ccccc12,37.9%
18,C[C@@H](NC(=O)c1ccccc1-c1ccccc1)B(O)O,43.9%
19,CCc1c(O)nc2ccc(F)cc2c1OCC1CCC1,41%
20,Cc1cc(C)n(O)c(=O)c1,49.3%
